Measured values as given in PubChem BioAssay AID1159580 (chemical genetic matrix, 2015).
Where “and” joins values, the source holds several entries; their conditions need not be identical. Identical values can stand only once. Among all 5,500 compounds or so, about 2,000 (36%) were called active. Another 18% or so got no clear call; they are omitted. Rule as the data show it: active = normalized growth mostly below about 0.91 (no sharp cut-off); inconclusive = no clear call, values can overlap the other calls; inactive = mostly above about 0.92. The list shows a part of the results.

Assay: chemical genetic growth profiling, strain panel (AID 1159580);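 also: tested at 20 µM; growth read once vehicle control cultures reached saturation at 30 °C; 1 = growth at the plate median or of vehicle wells; lower values mean less growth of the strain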
Settings: S. cerevisiae deletion strains, growth OD
[1] = locus YPL241C, strain CIN2, active compounds read low

Measured: normalized growth

CN1C(=O)CCC1c1cccnc1 (stereo not drawn)
inactive: locus YAL013W, strain DEP1, active compounds read low 1.02 | locus YAL040C, strain CLN3, active compounds read low 1.02 | locus YER002W, strain NOP16, active compounds read low 1 | locus YJR075W, strain HOC1, active compounds read low 1.01 | locus YNL175C, strain NOP13, active compounds read low 0.999 | locus YNL224C, strain SQS1, active compounds read low 1.01 | locus YOR083W, strain WHI5 (second series), active compounds read low 1.02 | [1] 1.01

CN1C(=O)CC[C@H]1c1cccnc1
inactive: locus YBR021W, strain FUR4, active compounds read low 1 | locus YBR229C, strain ROT2, active compounds read low 1 | locus YCL029C, strain bik1, active compounds read low 1.02 | locus YDL035C, strain GPR1, active compounds read low 1.02 | locus YDL074C, strain BRE1, active compounds read low 1.04 | locus YDL101C, strain DUN1, active compounds read low 1.01 | locus YDL134C, strain PPH21, active compounds read low 1 | locus YDL185W, strain tfp1, active compounds read low 1.03 | locus YDL192W, strain arf1, active compounds read low 1.01 | locus YDR101C, strain arx1, active compounds read low 1.05 | locus YDR150W, strain NUM1, active compounds read low 0.992 | locus YDR162C, strain NBP2, active compounds read low 1.01 | locus YDR318W, strain mcm21, active compounds read low 1.02 | locus YDR388W, active compounds read low 1.02 | locus YDR502C, strain sam2, active compounds read low 1.04 | locus YEL061C, strain CIN8, active compounds read low 0.993 | locus YER110C, active compounds read low 1.03 | locus YER155C, strain BEM2, active compounds read low 0.992 | locus YER167W, strain BCK2, active compounds read low 0.997 | locus YGL078C, strain dbp3, active compounds read low 1.03 | locus YGL086W, strain mad1, active compounds read low 1.03 | locus YGL248W, strain PDE1, active compounds read low 1.02 | locus YGR135W, strain pre9, active compounds read low 1.01 | locus YGR229C, strain SMI1, active compounds read low 1.01 | locus YGR252W, strain gcn5, active compounds read low 1.11 | locus YHR030C, strain SLT2, active compounds read low 0.997 and 1.05 | locus YHR079C, strain IRE1 (second series), active compounds read low 1.03 | locus YHR079C, strain IRE1, active compounds read low 1.04 | locus YHR094C, strain hxt1, active compounds read low 1.01 | locus YHR129C, strain ARP1, active compounds read low 0.993 | locus YHR200W, strain rpn10, active compounds read low 1.01 | locus YIL066C, strain RNR3, active compounds read low 1.01 | locus YIL073C, strain SPO22, active compounds read low 1.07 | locus YIL125W, strain kgd1, active compounds read low 1.02 | locus YIR030C, strain dcg1, active compounds read low 1.02 | locus YJL095W, strain BCK1, active compounds read low 1.01 and 1.02 | locus YJL134W, strain LCB3, active compounds read low 0.996 | locus YJL168C, strain set2, active compounds read low 1 | locus YJL187C, strain SWE1 (second series), active compounds read low 1.01 | locus YJR043C, strain POL32, active compounds read low 1.02 | locus YJR066W, strain TOR1, active compounds read low 0.992 | locus YKL009W, strain mrt4, active compounds read low 1.03 | locus YKL068W, active compounds read low 1.01 | locus YKL085W, strain MDH1 (second series), active compounds read low 1.01 | locus YKL085W, strain MDH1, active compounds read low 1.01 | locus YKL190W, strain CNB1, active compounds read low 1 | locus YKR001C, strain vps1, active compounds read low 1.03 | locus YLR039C, strain RIC1, active compounds read low 1.02 | locus YLR058C, strain SHM2, active compounds read low 1 | locus YLR102C, strain apc9, active compounds read low 1.02 | locus YLR113W, strain HOG1, active compounds read low 1.06 | locus YLR262C, strain YPT6, active compounds read low 1.04 | locus YLR268W, strain sec22, active compounds read low 1.03 | locus YLR330W, strain CHS5, active compounds read low 0.999 | locus YLR342W, strain FKS1 (second series), active compounds read low 1.01 | locus YLR371W, strain rom2, active compounds read low 0.983 | locus YLR418C, strain cdc73, active compounds read low 1.03 | locus YML016C, strain PPZ1, active compounds read low 0.993 | locus YML032C, strain rad52, active compounds read low 1.02 | locus YML124C, strain tub3, active compounds read low 1.01 | locus YMR078C, strain ctf18, active compounds read low 1.02 | locus YMR223W, strain ubp8, active compounds read low 1.01 | locus YMR263W, strain SAP30, active compounds read low 1 | locus YMR307W, strain GAS1, active compounds read low 0.998 | locus YNL067W, strain RPL9B, active compounds read low 1.01 | locus YNL183C, strain NPR1, active compounds read low 0.992 | locus YNL233W, strain BNI4, active compounds read low 1.01 | locus YNL250W, strain rad50, active compounds read low 1.02 | locus YNL271C, strain bni1, active compounds read low 1.02 | locus YNL298W, strain CLA4, active compounds read low 1.04 | locus YNL307C, strain MCK1, active compounds read low 1.03 | locus YNL322C, strain KRE1, active compounds read low 0.993 | locus YNR052C, strain pop2, active compounds read low 1.02 | locus YOL006C, strain TOP1, active compounds read low 1.04 | locus YOL012C, strain htz1 0.58 | locus YOL147C, strain pex11, active compounds read low 1.04 | locus YOR061W, strain CKA2, active compounds read low 1.01 | locus YOR069W, strain VPS5, active compounds read low 0.997 | locus YOR136W, strain idh2, active compounds read low 1.02 | locus YOR144C, strain elg1, active compounds read low 1.01 | locus YOR184W, strain ser1, active compounds read low 1.03 | locus YOR231W, strain MKK1, active compounds read low 1.04 | locus YOR316C, strain cot1, active compounds read low 1.04 | [1] 0.995 | locus YPL256C, strain CLN2, active compounds read low 1.16 | locus YPR119W, strain clb2, active compounds read low 1 | locus YPR141C, strain kar3, active compounds read low 1 | locus YPR163C, strain tif3, active compounds read low 1.06 | locus YPR167C, strain met16, active compounds read low 1.01 | strain wtn01, active compounds read low 1.04
